According to PubChem BioAssay (EPA / NIEHS):
Inconclusive results are not listed. Active and inactive are the calls of the source. How the source made its calls: active means hit-call score of the fitted dose curve at least 0.9, where 1 is the maximum; inconclusive means response in the unintended direction; inactive means score below 0.9.

Assays:
[1] = ATG_XTT_Cytotoxicity: Cytotoxicity Assessment in the Attagene TRANS-FACTORIAL HepG2 Assay (AID 2283584);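 on AC50: XTT signal for cell number as viability in transfected HepG2 cells; cells exposed to compound for 24 h before reading; active means loss of viability signal versus DMSO baseline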
How it was run: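 HepG2 cells transiently transfected with GAL4-UAS multiple reporter units, dosed 24 h; cytotoxicity read by XTT as loss of signal versus DMSO baseline.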

[2] = TOX21_p53_BLA_p2_viability: Viability Assessment in the Tox21 HCT-116 p53 Agonism Beta-lactamase Assay, Phase 2 (AID 2283591);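 further: compound exposure lasted 16 h at 37 °C; actives lower the ATP signal meaning cytotoxicity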
How it was run: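 Cytotoxicity readout: CellTiter-Glo ATP luminescence, 30 min at room temperature, after the beta-lactamase read. Cells were HCT116 exposed 16 h at 37C to compounds pin-transferred at 217-fold dilution from DMSO stocks.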

[3] = target: Cellular tumor antigen p53 (Homo sapiens) (UniProt P04637); assay: TOX21_p53_BLA_p2_ratio: Tox21 HCT-116 p53 Agonism Beta-lactamase Assay, Ratio, Phase 2 (AID 2283592)
How it was run: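 HCT-116 cells with p53-responsive beta-lactamase reporter, 4000 cells/well, preincubated 5 h, then compound in DMSO (217-fold dilution) for 16 h at 37C. CCF4-AM substrate 2 h at room temperature; 460/530 nm emission ratio fitted upward versus DMSO.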

[4] = target: Cellular tumor antigen p53 (Homo sapiens) (UniProt P04637); assay: TOX21_p53_BLA_p3_ratio: Tox21 HCT-116 p53 Agonism Beta-lactamase Assay, Ratio, Phase 3 (AID 2283596)
How it was run: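 HCT116 p53-bla cells (4000/well) given compound in DMSO (217-fold dilution) after 5 h, incubated 16 h at 37C. CCF4-AM substrate 2 h at room temperature; 460/530 nm emission ratio, gain fitted against DMSO.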

[5] = target: Cellular tumor antigen p53 (Homo sapiens) (UniProt P04637); assay: TOX21_p53_BLA_p5_ratio: Tox21 HCT-116 p53 Agonism Beta-lactamase Assay, Ratio, Phase 5 (AID 2283599)
How it was run: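 Beta-lactamase reporter ratio (blue 460 nm over green 530 nm, 405 nm excitation) after 2 h CCF4-AM loading, in HCT-116 cells exposed 16 h at 37 C to compounds pinned at 217-fold dilution. Increases relative to DMSO baseline scored.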

[6] = target: Cellular tumor antigen p53 (Homo sapiens) (UniProt P04637); assay: TOX21_p53_BLA_p4_ratio: Tox21 HCT-116 p53 Agonism Beta-lactamase Assay, Ratio, Phase 4 (AID 2283601)
How it was run: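 Signal is the blue/green (460nm/530nm) ratio of cleaved versus uncleaved CCF4-AM substrate, read after 2 h substrate loading. Cells were HCT116 carrying the p53-responsive beta-lactamase reporter, dosed 16 h at 37C, 5% CO2; CellTiter-Glo measured in parallel.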

[7] = TOX21_p53_BLA_p4_viability: Viability Assessment in the Tox21 HCT-116 p53 Agonism Beta-lactamase Assay, Phase 4 (AID 2283597);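 further: hits lower the luminescence signal meaning cytotoxicity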
How it was run: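 HCT-116 p53-bla cells, 4000/well, dosed after 5 h attachment and incubated 16 h at 37 °C, 5% CO2. Viability from CellTiter-Glo ATP luminescence after 30 min at room temperature, taken after the beta-lactamase read; loss of signal indicates cytotoxicity.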

[8] = TOX21_p53_BLA_p5_viability: Viability Assessment in the Tox21 HCT-116 p53 Agonism Beta-lactamase Assay, Phase 5 (AID 2283600)
How it was run: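 HCT-116 p53 beta-lactamase reporter cells, 4000/well, were exposed to compound (pin transfer, 217-fold dilution) for 16 hours at 37C. Cellular ATP was read by CellTiter-Glo luminescence after 30 min at room temperature.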

[9] = TOX21_p53_BLA_p3_viability: Viability Assessment in the Tox21 HCT-116 p53 Agonism Beta-lactamase Assay, Phase 3 (AID 2283593);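 further: cells exposed to compound for 16 h before reading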
How it was run: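 Cellular ATP was quantified by CellTiter-Glo luminescence, read after 30 min at room temperature. Beforehand, HCT116 cells (4000/well) received compound 5 h post-seeding, 217-fold diluted from DMSO, then incubated 16 h at 37C.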

Measured: AC50

Chain of Cellular tumor antigen p53 (Homo sapiens) (P04637 whole entry, looked up): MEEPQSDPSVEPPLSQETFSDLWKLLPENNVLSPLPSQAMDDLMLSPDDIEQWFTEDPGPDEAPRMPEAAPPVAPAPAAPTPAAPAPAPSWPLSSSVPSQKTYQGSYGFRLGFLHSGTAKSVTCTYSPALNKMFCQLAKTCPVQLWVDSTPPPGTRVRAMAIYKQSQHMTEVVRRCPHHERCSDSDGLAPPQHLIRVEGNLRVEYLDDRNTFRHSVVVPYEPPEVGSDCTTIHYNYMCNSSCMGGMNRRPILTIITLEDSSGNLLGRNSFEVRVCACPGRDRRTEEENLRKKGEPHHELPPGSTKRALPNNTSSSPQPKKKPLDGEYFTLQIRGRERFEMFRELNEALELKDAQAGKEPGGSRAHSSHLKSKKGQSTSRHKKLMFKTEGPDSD

CC1=CCC(O)(C(C)C)CC1 (stereo unspecified)
not listed: [7] | [8] | [9]
inactive: all other assays above

O=C=NC1CCC(CC2CCC(N=C=O)CC2)CC1 (stereo unspecified)
not listed: [5] | [9]
inactive: all other assays above

NC(N)=NC(=O)c1nc(Cl)c(N)nc1N
not listed: [9]
inactive: all other assays above

CCCCCCCCC
not listed: [5] | [9]
inactive: all other assays above

CCCC(=O)C(C)=O
not listed: [7] | [9]
inactive: all other assays above

Cc1cc(C2(c3cc(C)c(O)cc3C)OS(=O)(=O)c3ccccc32)c(C)cc1O
inactive: [1] | [2] | [3] | [4] | [8]

CCCCC(CC)COC(=O)/C=C\C(=O)OCC(CC)CCCC (stereo unspecified)
not listed: [4] | [8]
inactive: all other assays above

C[C@H]1C[C@@H]2[C@H]([C@@H](O)C[C@@]3(C)[C@H]2CC[C@]3(O)C(=O)CO)[C@@]2(C)C=CC(=O)C=C12
inactive: [1] | [2] | [9] | [4] | [6]

NCCCCCCN
not listed: [9]
inactive: all other assays above

COc1cccc(OC)c1
not listed: [4] | [5] | [7]
inactive: all other assays above

Fc1c(F)c(F)c(Br)c(F)c1F
inactive: [1] | [2] | [3] | [4] | [6]

C#C[C@]1(O)CC[C@H]2[C@@H]3CCC4=Cc5oncc5C[C@]4(C)[C@H]3CC[C@@]21C
active: [1] 151 µM
not listed: [7] | [9]
inactive: all other assays above

O=P(c1ccccc1)(c1ccccc1)c1ccccc1
not listed: [4] | [5] | [6]
inactive: all other assays above

CCCCCCCCCC=O
not listed: [5] | [7]
inactive: all other assays above

O=[N+]([O-])c1cc(C(F)(F)F)ccc1Cl
not listed: [5] | [7]
inactive: all other assays above

CC(=O)OCC=Cc1ccccc1
not listed: [5] | [8] | [9]
inactive: all other assays above

C=C(C)C(=O)O
not listed: [3]
inactive: all other assays above

C=CC(=O)OCCOCCOCC
not listed: [7] | [9]
inactive: all other assays above

FC1(F)C(F)(F)C(F)(F)C2(F)C(F)(C1(F)F)C(F)(F)C(F)(F)C1(F)C(F)(F)C(F)(F)C(F)(F)C(F)(F)C12F (stereo unspecified)
not listed: [7] | [9]
inactive: all other assays above

O=C(O)CCCCC1CCSS1 (stereo unspecified)
not listed: [5] | [7]
inactive: all other assays above

CCC(C)CCCC(C)(C)O (stereo unspecified)
inactive: [1] | [2] | [3] | [6]

C[C@]12CC[C@H]3[C@@H](CCC4=CC(=O)CC[C@@]43C)[C@@H]1CC[C@@H]2C(=O)CO
not listed: [9]
inactive: all other assays above

CCCC1CCC(=O)O1 (stereo unspecified)
inactive: [1] | [2] | [3] | [4] | [6]

CCCCC(CC)COCCC#N (stereo unspecified)
not listed: [4] | [6] | [9]
inactive: all other assays above
